Rows were chosen to be rich in hits. Some 3.4% of all compounds tested hit in one or more screens of this group.
MITF inh: blocks human microphthalmia-associated transcription factor | O75030 | AlphaScreen MITF homodimerization, bead proximity signal | inhibition, % at 2.6 µM | 650,000 tested, 0.91% active | AID 1259374; in the data active means inhibition above about 50%;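 further: 0% = vehicle wells with protein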
FBW7 activator: human FBW7 E3 ligase activation, primary screen; Q969H0; AlphaScreen FBW7–phospho-cyclin E peptide binding, activator screen; normalized activity (activation), % at 26.1 µM; 650,000 tested, 0.13% active; in the data active means normalized activity above about 1.9%;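 further: purified mutant Fbw7 with reduced substrate affinity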
TEAD-YAP inh: TEAD-YAP interaction inhibition; HEK-TIYL cells, TEAD-Gal4/YAP UAS-luciferase luminescence; inhibition, % at 9.12 µM; 640,000 tested, 1.4% active; AID 1259422; in the data active means inhibition above about 32%;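 further: 0% = median of test compound wells and 100% = reference inhibitor wells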
GPR151 activ: activators of human GPR151. PathHunter beta-arrestin GPR151 cells, luminescence. activation, % at 11.2 µM. 650,000 tested, 1% active. AID 1508602; in the data active means activation above about 4.9%;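 further: 0% = median of compound wells and 100% = cells with positive control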
Target sequence (Q8TDV0 whole entry, looked up): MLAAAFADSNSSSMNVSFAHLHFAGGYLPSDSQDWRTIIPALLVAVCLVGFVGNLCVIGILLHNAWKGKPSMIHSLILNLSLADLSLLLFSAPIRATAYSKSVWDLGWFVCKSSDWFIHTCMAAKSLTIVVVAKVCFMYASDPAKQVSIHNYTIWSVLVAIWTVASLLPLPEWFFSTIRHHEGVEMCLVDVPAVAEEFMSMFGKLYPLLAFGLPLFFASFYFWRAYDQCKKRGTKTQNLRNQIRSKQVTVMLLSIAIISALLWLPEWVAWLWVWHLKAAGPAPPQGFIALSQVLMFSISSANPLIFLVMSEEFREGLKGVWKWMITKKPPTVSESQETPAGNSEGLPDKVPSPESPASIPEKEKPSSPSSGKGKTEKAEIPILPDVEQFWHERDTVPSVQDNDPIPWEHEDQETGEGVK
Starred values were filed as active, the others as inactive.

SMILES	MITF inh	FBW7 activator	TEAD-YAP inh	GPR151 activ
COc1ccc(C(=O)Nn2c(SCc3cccnc3)nc3ccccc3c2=O)cc1	-14	0	66*	-1
COc1cc(C(=O)N2N=C(C)CC2(O)C(F)(F)F)cc(OC)c1OC (centres undefined)	-3	0	60*	1
COc1ccccc1-n1c(SCC(=O)Nc2nc(C)cs2)nnc1-c1cccnc1	11	0	53*	-1
Cc1ccc(-c2c3c(nc4sc(C(N)=O)c(N)c24)CCCC3)o1	55*	0	6	0
COCCCNC(=O)c1ccc2c(c1)nc(C)n2-c1cc(C)ccc1OC	-12	0	56*	1
CCN(CC)S(=O)(=O)c1cc(C(=O)Nc2ccc(Br)cc2)ccc1Br	15	0	-20	0
COc1ccc(S(=O)(=O)N2CCCN(Cc3ccccc3)CC2)cc1	17	0	4	-1
COCC(=O)OCC(=O)/C=C1/N(C)c2ccccc2C1(C)C	2	0	-10	0
N#CC1=C(N)Oc2cc3ccccc3cc2C1c1cccnc1 (centres undefined)	10	0	48*	-1
CC1CCN(S(=O)(=O)c2ccc(F)c(C(=O)Nc3ccc(Cl)cc3Cl)c2)CC1	1	0	0	-1
CC(C)(C)C1CCC(=N/N=C2/NC(=O)C(CC(=O)O)S2)CC1 (centres undefined)	1	0	9	0
CC(c1nccs1)N(C)C1CCC(=O)N(Cc2cccc(F)c2)CC1 (centres undefined)	1	1	2	-1
O=C(NCCCN1CCN(c2cccc3ccccc23)CC1)Nc1ccc(F)cc1	5	0	4	-2
CCOC(=O)C1=C(C)NC(SCC(N)=O)=C(C#N)C1c1cccc([N+](=O)[O-])c1 (centres undefined)	5	0	49*	0
COc1cc(Nc2nccn3c(-c4ccc(F)cc4)cnc23)cc(OC)c1OC	3	0	51*	0
NC1=NC(=O)C(Cc2ccccc2)(c2ccccc2)O1 (centres undefined)	-5	1	-9	-1
Clc1cccc(-n2ncc3c(NCCCn4ccnc4)ncnc32)c1	-4	0	56*	-2
COc1ccc(CCC(=O)N2CCC3(CC2)OCc2ccccc2O3)cc1OC	8	0	40*	-1
c1csc(CNc2ncnc3ccccc23)c1	3	0	51*	2
CC(=O)c1ccc(NC(=O)COc2cc(C)ccc2C(C)C)cc1	-6	0	-20	-1
C/C(Cn1nc([N+](=O)[O-])cc1C)=N/NC(=O)c1cc(O)c(O)c(O)c1	56*	0	8	0
CCC(=O)Nc1nnc(SCc2cccc(Cl)c2)s1	0	0	-2	0
N#CC1=C(N)Oc2n[nH]c(-c3ccccc3)c2C1c1ccc([N+](=O)[O-])cc1Cl (centres undefined)	1	0	-20	1
O=C(CSCC(=O)Nc1ccccc1)N/N=C/c1c(O)ccc2ccccc12	-51	0	74*	-2
COCCOC(=O)C1=C(C)NC(=O)NC1c1ccc(C)cc1 (centres undefined)	8	0	1	0
SMILES	MITF inh	FBW7 activator	TEAD-YAP inh	GPR151 activ
C=CCN1CCN(C(CC)c2nnnn2Cc2ccc(F)cc2)CC1 (centres undefined)	15	0	4	0
COc1ccc(N2CCN(Cc3ccc(Br)o3)CC2)cc1	53*	0	6	-1
COc1ccc(-n2c(/C=C/c3cccc(OC)c3OC)nc3ccccc3c2=O)cc1Cl	3	0	-4	1
NC(=O)C(CO)NC(=O)CNC(=O)OCc1ccccc1 (centres undefined)	15	0	10	-1
Cc1cc(S(=O)(=O)N2CCCCCC2)ccc1-n1cnnn1	9	0	-4	0
Cc1cc(N)c(O)c(-n2nc3ccccc3n2)c1	0	0	-35	-2
CCCNc1nc(N2CCCC2CO)nc2c1ncn2-c1ccccc1 (centres undefined)	8	0	37*	2
COc1cc(-c2[nH]nc3c2C(c2ccccc2Cl)C(C#N)=C(N)O3)cc(OC)c1OC (centres undefined)	-3	0	16	-1
COc1ccc(/C=C/C(=O)Nc2ccc(S(=O)(=O)N(C)Cc3ccccc3)cc2)cc1	-7	0	43*	4
CCOC(=O)C1=C(C)NC2=C(C(=O)CC(c3cccs3)C2)C1c1ccc(C)s1 (centres undefined)	-2	0	15	0
COc1ccc(-c2noc(CCC(=O)Nc3ccc(C)cc3)n2)cc1	-2	0	-12	2
CC1=C(C(=O)OCc2ccccc2)C(c2ccc(O)c([N+](=O)[O-])c2)C2=C(CC(c3ccccc3)CC2=O)N1 (centres undefined)	15	0	44*	0
COc1ccc(C(=O)Oc2ccc3c(c2)O/C(=C\c2ccncc2)C3=O)cc1OC	-13	0	8	0
COC(=O)C1=C(OC)C(=O)OC12C=CC(=O)C=C2	18	0	80*	-1
O=[N+]([O-])c1ccc(Cl)cc1Sc1nc2ccccc2s1	7	0	10	1
O=C(NCc1ccccn1)c1cccc(OC2CCN(C(=O)C3=CCCC3)CC2)c1	-6	0	8	1
Nc1c(C(=O)c2ccc(Cl)cc2)sc2nc3c(cc12)CCCC3	11	0	9	0
Cc1ccc(C2=NNC3(CCCCCCCCCCC3)S2)cc1	2	0	-25	0
O=C(c1ccccc1)N1CCC(N2CCCCCC2)CC1	20	0	10	-1
Oc1cccc(-c2cnn3c(NCC4CC4)ccnc23)c1	-7	0	98*	-1
Cc1ccc(-c2csc(Nc3cccc(O)c3)n2)cc1	-13	0	74*	-1
CCN1C(=O)C(C)(C)COc2cc(NS(=O)(=O)c3ccc(F)cc3)ccc21	0	0	3	-1
Nc1c(C(=O)c2ccc(F)cc2)sc2nc(-c3ccccc3)cc(-c3ccco3)c12	63*	0	7	2
C[n+]1ccccc1/C=C/c1ccccc1	9	0	0	0
O=C(CCCOc1ccc(Cl)cc1)Nc1ccc(S(=O)(=O)Nc2nccs2)cc1	4	0	-8	-1
SMILES	MITF inh	FBW7 activator	TEAD-YAP inh	GPR151 activ
CCSc1ncc(Cl)c(C(=O)N2CCN(c3ccccc3OC)CC2)n1	9	0	60*	1
O=C1[C@@H]2C[C@H](NCc3sc4ccccc4c3Cl)CN2C(=O)[C@@H]2CCCN12	2	0	39*	-2
COc1ccc(C(=O)Nn2c(C3CC3)nc3ccccc3c2=O)cc1	7	0	-1	0
Cn1nc(-c2ccc(OCC(=O)N3CCCCC3)cc2)c2ccccc2c1=O	2	0	52*	0
Cc1csc(NC(=O)CSc2nnc(-c3cccnc3)n2-c2cccc(C)c2C)n1	-4	0	13	0
Cn1nc(-c2ccc(OCC(N)=O)cc2)c2ccccc2c1=O	8	0	-21	0
OC1(c2ccc(OC(F)F)cc2)CSC(=Nc2cccnc2)N1C1CC1 (centres undefined)	20	0	42*	0

From PubChem
